# NFkB transloc pot: enhancers of NFkB p65 translocation in HUVEC – imaging, IL-1B stimulus, high-content imaging, primary screen. activation, % at 2 µM. hit rate 0.3% among 94,000. AID 819, 2007. HUVEC IL-1B NFkB p65 nuclear translocation imaging;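 active = activation above 40%, about the mean plus 3 SD, also judged a hit on visual image review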;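 also: percent activation is computed from the nuclear over cytoplasmic p65 intensity ratio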
# IL1B cytotox: cytotoxicity in IL-1B stimulated HUVEC, primary screen, cytotoxicity control for IL-1B NFkB translocation project, imaging, Hoechst nuclear count, IL-1B stimulus | HUVEC cell count loss | hit rate 0.41% among 94,000 | cell count reduction, % at 2 µM;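 active = cell count reduction more than 3 SD above the screen-wide mean, cut at about 70% in these data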;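 also: normalized per plate to untreated control cells as the no-loss baseline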
# NFkB transloc inh: inhibitors of IL-1B driven NFkB p65 nuclear import, primary screen, imaging, HUVEC, IL-1B stimulus, high-content imaging. HUVEC IL-1B NFkB p65 nuclear translocation imaging. inhibition, % at 2 µM. hit rate 0.43% among 94,000;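 active = inhibition above about 30% together with a positive call from visual inspection of the well image, limit read from the data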;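 also: nuclear over cytoplasmic p65 intensity ratio measured by imaging; 0% = IL-1B stimulated DMSO wells and 100% = unstimulated DMSO wells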
# Measles CPE: compounds protecting cells from measles virus cytopathic effect, primary screen, measles RdRp inhibitor project, single point, MLSMR library, absorbance. Measles virus-infected cells, CPE protection. protection (pct of control), % at 4 µM. hit rate 1.5% among 140,000. AID 841, 2007; in the data active = protection mostly above about 24%, no sharp cut-off; inactive = mostly below about 26%
# Active calls of the source: *; . = no result shown. Compounds with a hit are over-represented: about 2.1% of the library has one in this group of screens.
SMILES,NFkB transloc pot,IL1B cytotox,NFkB transloc inh,Measles CPE
CCN1CCN(CCNC(=O)c2cn(C(C)c3ccccc3F)nn2)CC1 (stereo not given),3,-26,-3,1
Cc1cc(N2CCN(c3ccccc3)CC2)n2cc(-c3ccccc3)nc2n1,6,1,-6,4
COCCn1c(=S)[nH]c2cc(C(=O)N3CCc4ccccc43)ccc2c1=O,-14,-12,14,59*
Cc1nnc(SCC(=O)NCc2ccccc2)[nH]c1=O,-5,-11,5,55*
CCOC(=O)c1c(NC(=O)c2ccc(N3C(=O)C4C5C=CC(C5)C4C3=O)cc2)sc2c1CCCC2 (stereo not given),23,-13,-23,6
Cc1ccc(C(c2c(C)nn(-c3ccccc3)c2N)c2c(C)nn(-c3ccccc3)c2N)cc1,.,.,.,7
CC1=C(C#N)C(c2ccc3ncccc3c2)C(C#N)=C(C)N1,-50,-23,50*,5
O=C(NN1CCOCC1)c1cc(-c2cccc(Cl)c2)nc2ccccc12,0,-8,0,43*
COC(=O)c1cc(-c2ccccc2)sc1NC(=O)CN1C(=O)c2ccccc2C1=O,-8,-10,8,10
NC(=O)C1(N2CCCCC2)CCN(CC(=O)Nc2cc(Cl)ccc2Cl)CC1,-99,80*,99*,19
O=C(CCCCn1c(=O)c2ccccc2n(CC(=O)NC2CCCC2)c1=O)NC1CCCC1,-3,-10,3,88*
O=C(OCCN1C(=O)c2ccccc2C1=O)c1cc2ccccc2o1,45*,-15,-45,7
COc1ccc(C2C(=O)N(CCc3ccccc3)CC(=O)N2C2CCCCC2)cc1 (stereo not given),.,.,.,48
COCc1cc(C)n(CC(=O)Nc2ccccc2OC)c(=O)c1C#N,8,4,-8,16
COc1ccc(OC)c(/C=C(\NC(=O)c2ccccc2)C(=O)N/N=C/c2ccc(C)s2)c1,1,-82,-1,35*
CC(=O)N(CCO)Cc1cc2cc(C)cc(C)c2[nH]c1=O,-5,-2,5,21
COc1cc(NC(=O)Cc2ccc([N+](=O)[O-])cc2)c(C(=O)O)cc1OC,.,.,.,22
C=CCC1(O)C(=O)N2C(=C1C(=O)OCC)c1ccc3ccccc3c1CC2(C)C (stereo not given),0,-4,0,61*
O=C(Nc1ccc2nc(-c3ccc(Br)o3)[nH]c2c1)c1cccs1,-99,84*,99*,4
CCN1CCCC1CNC(=O)Cn1cccc1C(=O)c1ccccc1 (stereo not given),5,19,-4,7
CC(C)CC(c1nnnn1Cc1ccccc1)N1CCC(C(N)=O)CC1 (stereo not given),58*,-2,-58,34
Cc1ccc2[nH]c(=O)c(CN(Cc3nnnn3C3CCCC3)C3CCCCC3)cc2c1,12,-71,-12,3
CCOC(=O)c1cn(-c2ccccc2)nc1-c1cccnc1,.,.,.,8
CC(C)(C)c1ccc(S(=O)(=O)N2CC(=O)Nc3ccccc32)cc1,0,-8,0,5
Cc1nn(-c2ncc(C(F)(F)F)cc2Cl)c(=O)n1-c1cccc(Cl)c1,-8,-2,8,14
SMILES,NFkB transloc pot,IL1B cytotox,NFkB transloc inh,Measles CPE
Cc1ccc(Cl)cc1-c1ccc(C=Nc2ccc(N3CCOCC3)cc2)o1,.,.,.,60*
Cc1ccc(-c2nc3n(n2)Cc2ccccc2-3)cc1,-2,-2,2,7
COc1ccc(CN2C(=O)c3ccccc3C2C(=O)NCc2cccnc2)c(OC)c1 (stereo not given),24,-24,-24,33*
NC(=O)c1ccc(-n2nnnc2SCC(=O)Nc2ccc(N3CCOCC3)c(Cl)c2)cc1,32,-153,-32,32*
CCN1C(=O)/C(=C/N(C(C)=O)c2ccccc2)N(c2ccccc2)C1=S,-43,-29,43*,2
O=C(CSc1ccc2ccccc2c1)Nc1nc2ccccc2[nH]1,.,.,.,42*
Cc1ccc(C(=O)N/C(=C\c2cccs2)C(=O)NCc2ccncc2)cc1,-3,-2,3,47*
COc1ccccc1OCCn1c(CO)nc2ccccc21,-7,-20,7,15
O=C(Nc1ccc2c(c1)OCO2)C1CCCCN1S(=O)(=O)c1ccc(F)cc1 (stereo not given),-5,-14,5,7
COc1ccccc1NC(=O)CN(c1ccc(C23CC4CC(CC(C4)C2)C3)cc1)S(C)(=O)=O,0,2,0,4
O=C(CCn1c(=O)oc2ccccc21)Nc1nc2ccccc2s1,27,-5,-27,40*
Cc1ccc(CN2CCC(c3nc4ccc(Cl)cc4[nH]3)CC2)cc1,-34,0,34*,8
CCn1c(SCc2ccc(OC)cc2)nnc1-c1ccncc1,1,-25,-2,9
CCCn1c(SCC(=O)NCc2ccco2)nc2c1c(=O)n(C)c(=O)n2C,-8,81*,8,2
COc1ccc(Cl)cc1C(=O)NNC(=O)c1cccc(S(=O)(=O)N(C)C)c1,.,.,.,73*
O=C(Nc1ccon1)c1cc(-c2ccccc2)nc2ccccc12,-72,94*,72*,10
O=C(c1cccs1)N(Cc1ccco1)c1nc(-c2ccc(F)cc2)cs1,-5,4,5,19
CC1(C)CC(=O)C2=C(C1)NC(=O)CC2c1cc(F)ccc1F (stereo not given),2,1,-2,28
Cc1ccc(/C=N/N2CCN(c3ccc(Cl)cc3)CC2)o1,-1,2,1,2
Cc1ccccc1/C=C/c1nc2ccccc2c(=O)n1CCc1ccccc1,.,.,.,1
O=C(O)CCCCCNS(=O)(=O)c1ccc(Cl)cc1,-47,-83,47*,10
S=c1[nH]nc(-c2ccccc2Cl)n1CC1CCCO1 (stereo not given),23,70*,-23,19
CCn1nc(CC(=O)Nc2nnc(CC(=O)N3CCCC3)s2)c2ccccc2c1=O,-9,-34,9,4
CC(=O)Nc1cc(C(=O)N(C)Cc2ccco2)ccc1Sc1ccc(C)cc1,.,.,.,29
Cn1nccc1C(=O)N1CCN(c2ccc(F)cc2)CC1,-7,-3,7,10
SMILES,NFkB transloc pot,IL1B cytotox,NFkB transloc inh,Measles CPE
C=CCn1c(SCC(=O)c2cc(C)n(CCOC)c2C)nc2sc(C)c(C)c2c1=O,-3,14,3,42*
O=C(CN1CCOCC1)Nc1nc(-c2ccc3c(c2)CCN3S(=O)(=O)c2ccccc2)cs1,-4,-29,4,16
CN(C)CCCNCC(=O)Nc1ccccc1N1CCOCC1,6,-12,-6,15
CCc1ccc(C2=NN(CCC(=O)NC3CC3)C(=O)CC2)cc1,.,.,.,25
O=C(COc1ccccc1Br)NCc1ccccn1,6,-9,-6,63*
O=C(Cn1nnc2ccccc21)N/N=C\C=C\c1ccccc1,6,88*,-6,1
Cc1ccc(NC(=O)Cn2cccc2)cc1Cl,5,36,-5,2
CCOc1ccc2ccccc2c1/C=N/NC(=O)CNC(=O)C(c1ccccc1)c1ccccc1,.,.,.,9
CC(=O)Nc1ccc(Nc2cc(C)nc3c(-c4ccccc4)c(C)nn23)cc1,.,.,.,93*
CC1(C)Cc2c(sc3nc(N/N=C/c4ccccc4)[nH]c(=O)c23)CO1,.,.,.,21*
C=CCc1cc(OC)ccc1OCCOCCC(C(=O)OCC)C(=O)OCC,.,.,.,21*

# Compound activity deposited in PubChem BioAssay by several laboratories.
